# Measurements reported in PubChem BioAssay (NCATS).
# Records with an inconclusive call do not appear. Some structures have more than one record in an assay (separate samples or runs), and their calls can disagree. The source made the active and inactive calls. Calls come from the whole dose curve; as a rule, active = well fitted curve in the direction sought with a large enough effect; inconclusive = small, poorly fitted or top-dose-only effect, or another doubt; inactive = no such curve, though single readings can be large or run the other way.
# Target: Metallo-beta-lactamase type 2 (Klebsiella pneumoniae) (UniProt C7C422)
# Test: qHTS to identify inhibitors of the New Delhi Metallo-beta-lactamase (NDM): assay validation screen against the NCATS LOPAC Collection (AID 1794843);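 for activity change, negative = inhibition: nitrocefin turnover by NDM-1 measured as 485 nm absorbance at plateau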
# Conditions: NDM-1 enzyme, nitrocefin hydrolysis, absorbance 485 nm; series mostly up to 38.4 µM; activity change, negative = inhibition: at the top concentration
# Source text: Assay Submitter (PI): James Inglese Ph.D., Patricia Dranchak Ph.D., Mahesh Aitha Ph.D.
# Assay Development and Screening Technology Laboratory (ADST)
# National Center for Advancing Translational Sciences (NCATS), Rockville, MD
# National Institute of Health (NIH), Bethesda, Maryland
# The metallo-beta-lactamases (MBL) are a main antibiotic resistance mechanism evolved by bacteria. There is an urgent clinical need for MBL inhibitors to mitigate this growing threat. To support a machine-based learning study, qHTS has been used to experimentally test inhibitors identified by prediction tools.
# PROTOCOL TABLE (as described by Inglese et al., 2007)
# SEQUENCE No. (e.g., 1, 2, 3, etc.); […] (e.g., enzyme, Incubation, Reagent, etc.); VALUE; DESCRIPTION
# 1; NDM-1; 4 uL of 3 nM enzyme in 50 mM HEPES (pH 7.0), 1 uM Zn2SO4, 0.01% Tween20; Use BioRaptr to dispense into Aurora black, clear bottom low base 1536-well plates
# 2; Compounds; 23 nL; Use Pin Tool (Wako) to transfer DMSO control and library compounds in DMSO
# 4; Reagent; 2 uL of 50 uM nitrocefin
# 6; Detector; Absorbance at 485 nm (bandwidth = 5 nm, 25 flashes/well) on Tecan Infinity
# NOTES (numbers refer to sequence above)
# 1; Column 1 of each plate received assay buffer without enzyme and columns 2-48 received enzyme for a final assay concentration of 2 nM.
# 2; Control plate contained DMSO in columns 1, 2, 3, and 4.
# 3; Compound interaction with enzyme.
# 5; Substrate interaction with enzyme, plateau phase of kinetics.
# 6; Default reader settings were applied for absorbance read at 485 nm, bandwidth = 5 nm, 25 flashes/well.
# Inglese J, Shamu CE, Guy RK. 2007. Reporting data from high-throughput screening of small-molecule libraries. Nat Chem Biol. doi:10.1038/nchembio0807-438
# Yasgar A, Shinn P, Jadhav A, Auld D, Michael S, Zheng W, Austin CP, Inglese J, Simeonov A. 2008. Compound Management for Quantitative High-Throughput Screening. J Lab Autom 13:79 - 89. doi:10.1016/j.jala.2007.12.004
# % is set by controls: 0 for no effect and ±100 for the full control effect; potency is the fitted concentration of half-maximal effect.
# Chain of Metallo-beta-lactamase type 2 (Klebsiella pneumoniae) (C7C422 whole entry, looked up): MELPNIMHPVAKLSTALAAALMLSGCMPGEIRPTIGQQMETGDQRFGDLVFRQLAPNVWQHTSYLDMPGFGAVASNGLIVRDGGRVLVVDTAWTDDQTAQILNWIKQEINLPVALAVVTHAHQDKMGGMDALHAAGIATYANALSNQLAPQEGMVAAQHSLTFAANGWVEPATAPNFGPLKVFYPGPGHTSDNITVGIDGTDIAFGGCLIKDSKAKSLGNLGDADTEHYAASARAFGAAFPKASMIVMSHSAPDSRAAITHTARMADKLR
SMILES,"activity change, negative = inhibition",Potency
O=C1NCC2(CCN(CCc3ccccc3)CC2)O1,2.04% (inactive),–
CC1(C)CCC2=C(O1)c1ccccc1C(=O)C2=O,-0.412% (inactive),–
CC(=O)O[C@]1(C(C)=O)CC[C@H]2[C@@H]3C=C(Cl)C4=CC(=O)[C@@H]5C[C@@H]5[C@]4(C)[C@H]3CC[C@@]21C,-1.1% (inactive),–
CCCNC(=O)NS(=O)(=O)c1ccc(Cl)cc1,1.23% (inactive),–
CCN(CC)C(=O)c1ccc(O)c(OC)c1,-0.384% (inactive),–
CC1=C(/C=C/C(C)=C/C=C/C(C)=C/C(=O)Nc2ccc(O)cc2)C(C)(C)CCC1,0.446% (inactive),–
CCN(CC)CCOC(=O)c1ccc(N)cc1,-3.83% (inactive),–
COc1ccccc1N1CCN(CCCNc2cc(=O)n(C)c(=O)n2C)CC1,0.0819% (inactive),–
CC(=O)c1ccc(S(=O)(=O)NC(=O)NC2CCCCC2)cc1,7.07% (inactive),–
O=C(NCCN1CCOCC1)c1ccc(Cl)cc1,-10.4% (inactive),–
COc1ccc(Cc2nccc3cc(OC)c(OC)cc23)cc1OC,0.245% (inactive),–
CN(C)CCC(c1ccccc1)c1ccccn1 (configuration not stated),-8.64% (inactive),–
CC(C)(C)c1ccc(C(O)CCCN2CCC(C(O)(c3ccccc3)c3ccccc3)CC2)cc1 (configuration not stated),5.29% (inactive),–
COC(=O)[C@@H]1[C@H]2C[C@H]3c4[nH]c5ccccc5c4CCN3C[C@@H]2CC[C@@H]1O,0.16% (inactive),–
CCn1cc(C(=O)O)c(=O)c2ccc(C)nc21,-17.2% (inactive),–
CCN1CCC[C@H]1CNC(=O)c1cc(S(N)(=O)=O)ccc1OC,1.78% (inactive),–

SMILES,"activity change, negative = inhibition",Potency
CCN(CC)CCNC(=O)c1ccc(N)cc1,-2.67% (inactive),–
O=C1NC(=O)C(c2ccccc2)(c2ccccc2)N1,-1.54% (inactive),–
Clc1ccc(C(c2ccc(Cl)cc2)n2cc[n+](CC(OCc3ccc(Cl)cc3Cl)c3ccc(Cl)cc3Cl)c2)cc1 (configuration not stated),7.66% (inactive),–
CCCCC1C(=O)N(c2ccccc2)N(c2ccccc2)C1=O,0.346% (inactive),–
O=C(O)CCc1nc(-c2ccccc2)c(-c2ccccc2)o1,-1.59% (inactive),–
C[N+](C)(C)CCCCCC[N+](C)(C)C,–,inactive
CC/C(=C(\c1ccccc1)c1ccc(OCCN(C)C)cc1)c1ccccc1,–,14.1 µM (active) and inactive
CC(=O)CCCCn1c(=O)c2c(ncn2C)n(C)c1=O,-5% (inactive),–
Cc1cccc(C)c1OCC(C)N (configuration not stated),-3.52% (inactive),–
COc1cccc(-c2cc(=O)c3ccccc3o2)c1N,1.15% (inactive),–
CC(C)NCC(O)COc1cccc2[nH]ccc12 (configuration not stated),1.39% (inactive),–
Clc1ccc(Cn2c(CN3CCCC3)nc3ccccc32)cc1,-3.88% (inactive),–
O=c1cc(-c2ccc(O)cc2)oc2cc(O)cc(O)c12,6.21% (inactive),–
NCCS,-2.12% (inactive),–
CC(=O)N[C@@H](CS)C(=O)O,7.82% (inactive),–
NC(N)=Nc1nc(CSCC/C(N)=N/S(N)(=O)=O)cs1,5.35% (inactive),–
